# Source: PubChem BioAssay (several laboratories)
# Only some compounds are listed: those with a hit (about 27% of all), similar ones and a draw of the others.
# CYP2C19 inh: blocks human cytochrome P450 2C19; P33261; CYP2C19 Supersomes, luciferin-H EGE luminescence, 30 min; inhibition, % at 5 µM; hit rate 21% among 96,000;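 active = CYP2C19 inhibition above a set limit at 5 µM in the primary screen, cut at about 50% in these data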
# Target sequence (P33261 whole entry, looked up): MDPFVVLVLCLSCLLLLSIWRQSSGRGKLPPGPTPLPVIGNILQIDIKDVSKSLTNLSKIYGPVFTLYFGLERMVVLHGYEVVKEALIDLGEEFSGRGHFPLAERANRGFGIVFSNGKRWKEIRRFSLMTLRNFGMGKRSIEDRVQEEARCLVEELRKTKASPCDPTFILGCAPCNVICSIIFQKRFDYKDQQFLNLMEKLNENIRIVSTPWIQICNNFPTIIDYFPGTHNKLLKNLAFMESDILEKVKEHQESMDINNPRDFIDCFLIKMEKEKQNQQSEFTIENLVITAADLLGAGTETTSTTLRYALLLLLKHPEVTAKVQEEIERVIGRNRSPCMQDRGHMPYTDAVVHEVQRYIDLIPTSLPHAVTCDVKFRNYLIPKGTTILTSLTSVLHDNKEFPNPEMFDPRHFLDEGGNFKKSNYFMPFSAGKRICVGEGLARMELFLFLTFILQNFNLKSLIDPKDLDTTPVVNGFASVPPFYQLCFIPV
# sEH inhibitor: inhibitors of human soluble epoxide hydrolase. P34913. recombinant human sEH enzymatic activity assay. inhibition, % at 2 µM. hit rate 0.34% among 91,000. AID 707; in the data active = inhibition above about 80%
# sEH act: increases human soluble epoxide hydrolase activity; purified human sEH enzymatic activity, activator screen; P34913; AID 717; activation, % at 2 µM; hit rate 0.04% among 91,000; in the data active = activation above about 37%
# CYP2C19 activ: activators of human cytochrome P450 2C19 | activation factor at 5 µM | recombinant CYP2C19, luciferin-H EGE luminescence; hits give high values; 0 = fully inhibited enzyme, 1 = untreated enzyme | 96,000 tested, under 10 active | AID 1025 | P33261;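 active = activation factor of at least 2 at 5 µM in the primary screen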
# CYP2C9 act: CYP2C9 (human) activation; P11712; recombinant CYP2C9, luciferin-H conversion, luminescence; hits give high values; factor 1 = untreated enzyme, 0 = blocked; activation factor at 5 µM; hit rate 1.4% among 96,000; AID 1024;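 active = activation factor of 2 or more for CYP2C9 at a 5 µM dose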
# CYP2C9 inhib: inhibitors of human CYP2C9 | CYP2C9 Supersomes, luciferin-H conversion, luminescence | hit rate 20% among 96,000 | P11712 | inhibition, % at 5 µM;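 active = blocking of liver enzyme CYP2C9 beyond about 50% at 5 µM, limit read from the data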
# Numbers stand for hits; . = inactive; / = no result given.
SMILES,CYP2C19 inh,sEH inhibitor,sEH act,CYP2C19 activ,CYP2C9 act,CYP2C9 inhib
O=C(c1cccs1)N(Cc1ccco1)C1CCS(=O)(=O)C1 (centres undefined),56,.,.,.,.,.
O=C(O)c1c(Cl)c(Cl)c(Cl)c(Cl)c1C(=O)N1CCOCC1,.,.,.,.,.,.
CCOc1ccc(S(=O)(=O)NCc2ccncc2)cc1,100.4,.,.,.,.,79.4
COC(=O)[C@H](CCSC)NC(=O)NCCC1=CCCCC1,.,.,.,.,.,.
COc1cc2ccccc2c2c1CCCC2=O,58.6,.,.,.,.,.
CCCCCCC1CC(C)(/C(C)=N/NC(N)=O)OC1=O (centres undefined),.,.,.,.,.,.
CCn1c2ccccc2c2nnc(SCC(=O)Nc3cc(C)on3)nc21,.,/,/,.,.,.
COc1ccc(-c2[nH]ncc2/C=C(/C#N)C(=O)NC2CCCCCC2)cc1,.,.,.,.,.,.
CC(C)c1cc(N2CCN(C(=O)c3ccco3)CC2)n2c(nc3ccccc32)c1C#N,63,.,.,.,.,74
COc1ccc(CCCc2nnc(SCC(=O)Nc3ccc(C)c(C)c3)o2)cc1,.,.,.,.,.,.
O=C(CSc1nnc(Cc2ccccc2)n1Cc1ccccc1)NCc1ccco1,/,.,.,/,/,/
CN(C)S(=O)(=O)N1CCC(c2ccc(F)cc2)C(COc2ccc3c(c2)OCO3)C1 (centres undefined),78.7,.,.,.,.,94.8
Cn1ccnc1SCC(=O)Nc1cccc2ccccc12,96.7,.,.,.,.,.
CCN1C(=O)C(O)(CC(=O)c2cc(C)ccc2C)c2ccccc21 (centres undefined),.,.,.,.,.,.
COCCNC(=O)c1ccc2c(=O)n(Cc3ccco3)c(SCC(=O)NC3CCCCC3)nc2c1,.,.,.,.,.,.
O=C(CSc1nc2ccccc2o1)NCCOc1ccccc1,89.2,.,.,.,.,68.0
COc1ccc(S(=O)(=O)NCCSCc2ccco2)cc1Cl,94.8,.,.,.,2.1,.
c1ccc(NCc2nnc3n2CCCCC3)cc1,.,.,.,.,.,.
CCNC(=O)C1(c2ccccc2)CCCC1,.,.,.,.,.,.
CN(CCNC(=O)Cn1c(=O)sc2ccccc21)Cc1ccccc1,.,.,.,.,.,.
O=C(N/N=C/c1cccc(F)c1)c1cc(-c2ccco2)nc2ccccc12,.,.,.,.,.,.
COC(=O)C1=C(C)N(c2ccc(C)c(C)c2)/C(=C/c2cccs2)C1=O,.,.,.,.,.,.
COc1ccccc1-c1nnc(NC(=O)OCC(C)C)s1,.,.,.,.,2.4,.
CCOC(=O)CC1=C(C(=O)OCC)C(c2ccc(OC)cc2OC)C(C#N)=C(N)O1 (centres undefined),.,/,/,.,.,64
Cn1c(=O)c2c(ncn2CC(=O)Nc2ccc(Cl)cc2Cl)n(C)c1=O,.,.,.,.,.,.
SMILES,CYP2C19 inh,sEH inhibitor,sEH act,CYP2C19 activ,CYP2C9 act,CYP2C9 inhib
COc1ccc(OC)c(NC2c3ccccc3C(=O)N2c2cccnc2)c1 (centres undefined),57,.,.,.,.,67
CCOC(=O)Cc1csc(NC(=O)CCS(=O)(=O)Cc2ccccc2)n1,.,.,.,.,.,53.4
CCCCCCOC1(c2ccccc2)OC(=O)c2ccccc21 (centres undefined),56,.,.,.,.,62
CCOC(=O)CS(=O)(=O)c1ccc2ccccc2c1,87,.,.,.,2.9,.
CCCn1nnc(NC(=O)c2ccc(-c3ccccc3)cc2)n1,.,.,.,.,.,.
CCOC(=O)c1ccc(NC(=O)CN2C(=O)C(=O)N(CC(C)C)C2=O)cc1,.,.,.,.,.,.
COc1ccc(CCC(C)Nc2cccc(F)c2)cc1 (centres undefined),.,.,.,.,.,.
C=CCNc1oc(-c2cccs2)nc1C#N,72,.,.,.,.,.
O=C(O)CCSc1nc(C(F)(F)F)cc(=O)n1-c1ccccc1,.,.,.,.,.,.
CCCCNC(=O)C1CC(c2ccccc2[N+](=O)[O-])=NO1 (centres undefined),.,.,.,.,.,.
